An excerpt weighted towards active compounds, which were near 2.3% of everything screened.
M1 antag: antagonists of human M1 muscarinic receptor; P11229; CHO-K1 hM1, Fluo-8 calcium fluorescence, ACh EC80 antagonist; inhibition, % at 3 µM; 1.3% of 360,000 active;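 active = percent inhibition above its own plate's cutoff, namely the mean of that plate's compound wells plus 3 SD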;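 note: peak over basal fluorescence ratio during 140 s after agonist addition; 0% = ACh EC80 plus DMSO and 100% = DMSO alone without agonist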
Target sequence (P11229 whole entry, looked up): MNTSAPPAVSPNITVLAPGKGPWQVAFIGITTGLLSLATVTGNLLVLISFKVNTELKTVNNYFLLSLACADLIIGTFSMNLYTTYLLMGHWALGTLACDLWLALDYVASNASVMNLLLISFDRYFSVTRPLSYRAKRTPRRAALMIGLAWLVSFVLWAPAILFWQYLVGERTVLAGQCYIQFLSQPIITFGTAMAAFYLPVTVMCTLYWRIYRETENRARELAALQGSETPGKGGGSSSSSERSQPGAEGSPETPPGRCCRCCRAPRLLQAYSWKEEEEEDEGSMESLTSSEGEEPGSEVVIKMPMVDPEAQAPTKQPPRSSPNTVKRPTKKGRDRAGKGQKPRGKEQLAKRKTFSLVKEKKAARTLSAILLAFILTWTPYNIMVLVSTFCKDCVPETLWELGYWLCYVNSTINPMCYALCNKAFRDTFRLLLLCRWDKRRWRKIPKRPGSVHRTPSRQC
CHO-K1 Ca antag: nonselective inhibitor or artifact in parental CHO-K1 cells. ATP-induced calcium, Fluo-8 fluorescence. inhibition, % at 3 µM. 0.6% of 360,000 active. AID 602250;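 active = inhibition above a per-plate cutoff, the plate's mean sample inhibition plus 3 SD, cut at about 24% in these data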;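 note: 0% = DMSO plus EC80 ATP and 100% = DMSO alone without ATP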
M1 ag parental: nonselective activator or artifact in parental CHO-K1 cells; 0.48% of 360,000 active; Fluo-8 calcium fluorescence; scaled to maximal ATP response, vehicle zero; activation, % at 3 µM; in the data active = activation above about 15%;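 note: untransfected CHO-K1 host cells lacking M1 receptor as counterscreen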
M1 PAM parental: counter-screen for M1 PAMs: effect in parental CHO-K1 cells; ATP EC20, Fluo-8 calcium fluorescence; 0% at ATP EC20, 100% at ATP max; activation, % at 3 µM; 0.02% of 360,000 active;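 active = activation above the run cutoff, the mean activation of all test compounds plus 3 SD, cut at about 40% in these data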;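 note: peak over basal fluorescence ratio in a 140 s read after ATP addition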
CHRM1 agonist: activates human CHRM1 receptor; AID 588814; activation, % at 3 µM; 0.33% of 360,000 active; CHO-K1 hM1, Fluo-8 calcium fluorescence, agonist mode; 0% DMSO, 100% acetylcholine EC100; P11229;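 active = activation above the run's mean compound activation plus 3 SD, cut at about 16% in these data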;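 note: peak over basal fluorescence ratio within a 140 s kinetic read after compound addition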
M1 PAM: human CHRM1 positive allosteric modulation. P11229. CHO-K1 hM1, Fluo-8 calcium fluorescence, ACh EC20; 0% = ACh EC20, 100% = maximal ACh. activation, % at 3 µM. 0.088% of 360,000 active; in the data active = activation above about 19%, passing the limit was not always enough
The depositor's hits bear a star; . = no result given.

SMILES	M1 antag	CHO-K1 Ca antag	M1 ag parental	M1 PAM parental	CHRM1 agonist	M1 PAM
c1ccc(Oc2cccc(OCCCn3cncn3)c2)cc1	-26	8	0	6	6	21*
C=CCn1c(N2CCCC2)nc2c1c(=O)[nH]c(=O)n2C	-14	-19	0	13	-2	3
CC(C)NC(=O)C1(C)Cc2c(-c3ccc(N(C)C)cc3)ccnc2O1 (configuration not stated)	11	10	0	-5	-4	-5
Cc1c(Cl)cccc1NC(=S)N1CCCN(Cc2ccccc2F)C1	12	6	5	15	3	-7
Nc1nc2ccc(Cl)cc2cc1C(=O)NCCc1c[nH]c2ccccc12	.	16	12	-5	.	.
COC(=O)Cc1ccc(OC2(C)CCN(Cc3ccccc3OC(F)F)C2)cc1 (configuration not stated)	55*	19	0	0	-9	-22
C=CCC1(CC=C)CCCN1C(=O)c1cc(COc2cccc(OC)c2)on1	18	2	2	-22	-3	-9
COc1cccc(CNc2cnc3ccccc3c2)c1O	8	7	16*	4	4	-9
CN1CCC(OC(c2ccccc2)c2ccccc2)CC1	100*	-3	0	-5	-8	-26
CCC(=O)N1CCN(c2ccnc3cc(Cl)ccc23)CC1	-11	-11	2	15	-4	4
c1ccc(-c2csc3ncnc(NCc4ccccn4)c23)cc1	43*	4	13	10	1	-19
CCOC(=O)C1CCCN(C(=S)Nc2cc(C)cc(C)c2)C1 (configuration not stated)	68*	11	0	-4	63*	-14
CN(CC(=O)Nc1ccccc1C(F)(F)F)C(=O)COc1ncnc2ccccc12	0	-12	0	15	-1	1
COc1ccc(CCN2CC(O)=C(c3nc4ccccc4c(=O)[nH]3)C2=N)cc1OC	-5	30*	0	-8	-1	7
CC(C)Cn1c(N)c(C(=O)COC(=O)Cc2cccc(C(F)(F)F)c2)c(=O)n(C)c1=O	38*	23	11	-27	-2	-18
CCN(CC)c1ccc2cc(-c3nnc(-c4ccccc4)o3)c(=O)oc2c1	15*	23	28*	4	108*	-20
CC(C)N=C1SC(CC(=O)Nc2ccccc2)C(=O)N1C(C)C (configuration not stated)	26*	12	5	-8	-1	-16
O=C(Nc1ccccc1N1CCOCC1)c1ccccc1NS(=O)(=O)c1ccc(F)cc1	8	3	2	11	0	-5
CCCCN1C[C@H](C)[C@@H](CC(=O)NC)C1=O	-12	-2	0	16	-1	10
Cc1ccc(C(=O)Nc2cccc3[nH]c(C(F)(F)F)nc23)cc1	-10	-1	17*	0	1	5
Cc1ccccc1Oc1ccc2c(c1)[C@@H]1C[C@H](N(C)C(=O)NC3CCCCC3)[C@H]([C@H](C)O)C(=O)N1CC2	-11	-10	0	15	-5	5
COc1cc(C)c(Cl)cc1S(=O)(=O)NCc1ccccn1	-9	-8	1	22	-5	8
Cc1cc(C)c2nc(N3CCC(C(=O)N4CCCC4)CC3)sc2c1	37*	-19	0	1	-8	-23
Clc1cccc2sc(-c3nnc(-c4ccccc4)o3)c(Cl)c12	4	26*	0	-7	-3	-2
CCN(C[C@H]1N[C@@](CC)(C(=O)OC)[C@H]2C(=O)N(Cc3ccccc3)C(=O)[C@@H]12)C(=O)c1ccccc1	7	1	5	-10	1	-12

Source: PubChem BioAssay
